Results published in PubChem BioAssay (Tox21).
Several values for one entry are separate records, joined by “and”; a condition that tells them apart may be missing. Equal values may be shown once. Results filed as inconclusive are left out. A call without a number means that no potency is given here. Where a structure was tested more than once in an assay, its records may differ in their call. Activity calls are given as the source filed them. Unless noted, calls come from the whole dose curve; as a rule, active = well fitted curve in the direction sought with a large enough effect in the repeat runs; inconclusive = weak or mixed curves; inactive = no such curve, though single readings can be large; an effect the other way counts as inactive or inconclusive.

Columns and labels:
[1] = qHTS assay for small molecule agonists of the p53 signaling pathway (AID 651631; calls by dose curve; note: nearly all actives have a fitted effect of over 15% in size; note: potency is the fitted concentration of half-maximal effect)
Method in brief: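 Fluorescence intensity from cleaved LiveBLAzer B/G substrate (2 h, room temperature) served as the signal. Beforehand, HCT-116 reporter cells bearing p53 response elements were treated 16 h at 37 °C with DMSO-dissolved compounds.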

[2] = qHTS assay for small molecules that induce genotoxicity in human embryonic kidney cells expressing luciferase-tagged ATAD5 (AID 651632); note: nearly all actives have a fitted effect of over 15% in size
Method in brief: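 Quantitative HTS in HEK293T expressing luciferase-tagged ATAD5, whose levels rise upon DNA damage. Exposure ran 16 hr at 37C and 5% CO2, with luminescence read 30 min after Amplite addition at room temperature.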

[3] = qHTS assay for small molecule agonists of the p53 signaling pathway - cell viability (AID 651633; calls by dose curve; note: nearly all actives have a fitted effect of over 30% in size; note: potency is the fitted concentration of half-maximal effect)
Method in brief: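 p53RE-bla cells were treated with compound for 16 hours at 37 C. Cytotoxicity was then measured as CellTiter-Glo luminescence after 30 min at room temperature.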

[4] = qHTS assay for small molecule disruptors of the mitochondrial membrane potential - cell viability (AID 720634; calls by dose curve;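 note: human HepG2 liver cancer cells; series mostly up to about 83 µM; nearly all actives have a fitted effect of over 20% in size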)
Method in brief: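 ATP-based luminescent viability readout (CellTiter-Glo, 30 min, room temperature) in HepG2 cells multiplexed with the m-MPI membrane potential dye; compound exposure lasted 1 hr at 37 C.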

[5] = qHTS assay for small molecule disruptors of the mitochondrial membrane potential (AID 720635); note: potency is the fitted concentration of half-maximal effect
Method in brief: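 HepG2 cells exposed to compound 1 hr at 37C, then Mito-MPS dye 30 min. Ratio read of aggregate (540/590 nm) versus monomer (490/535 nm) fluorescence.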

[6] = qHTS assay to test for compound auto fluorescence at 590 nm (red) in HepG2 cells (AID 720674)
Method in brief: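 HepG2 cells, 2,000 per well in MEM with 10% FBS, attached overnight at 37 C, then got 23 nL compound or DMSO. After 1 hr at 37 C, 5% CO2, red fluorescence was read at 540/590 nm against Rose Bengal sodium as reference.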

[7] = qHTS assay to test for compound auto fluorescence at 535 nm (green) in HepG2 cells (AID 720675)
[8] = qHTS assay to test for compound auto fluorescence at 460 nm (blue) in HEK293 cells (AID 720678)
Method in brief: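 HEK293, 2,000 cells/well, 10% dialyzed FBS; attach 4-5 hr 37C; pin compound or DMSO; o/n 37C/5% CO2; fluorescence 405/460 nm; triamterene-equivalent units.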

[9] = qHTS assay to test for compound auto fluorescence at 590 nm (red) in HEK293 cells (AID 720679)
Method in brief: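 Intensity at 540nm excitation and 590nm emission is reported as Rose Bengal sodium-equivalent autofluorescence. Measurements followed overnight exposure (37C, 5% CO2) of HEK293 cells, 2,000 per well, to 23 nL compound.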

[10] = qHTS assay to test for compound auto fluorescence at 535 nm (green) in HEK293 cells (AID 720680)
[11] = qHTS assay to test for compound auto fluorescence at 460 nm (blue) in HEK293 cell free culture (AID 720681)
Method in brief: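 Compounds were added to cell-free DMEM with 10% FBS and fluorescence read directly. The blue channel used 405 nm excitation and 460 nm emission, with triamterene as the reference fluorophore.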

[12] = qHTS assay to test for compound auto fluorescence at 590 nm (red) in HEK293 cell free culture (AID 720683)
Method in brief: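 Cell-free wells of DMEM with 10% FBS received compound, and intrinsic fluorescence was read at excitation/emission 540/590 nm. Values expressed as equivalence to Rose Bengal sodium.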

[13] = qHTS assay to test for compound auto fluorescence at 590 nm (red) in HepG2 cell free culture (AID 720684)
Method in brief: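 Rose Bengal sodium served as the reference for red signal. Test compounds were dispensed into serum-containing MEM (10% FBS) without cells, and plates were read at 540/590 nm.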

[14] = qHTS assay to test for compound auto fluorescence at 460 nm (blue) in HepG2 cell free culture (AID 720685)
Method in brief: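 Cell-free plates of MEM plus 10% FBS received 23 nL compound or DMSO vehicle; blue-channel (405/460 nm) intensity scored against triamterene as reference fluorophore.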

[15] = qHTS assay to test for compound auto fluorescence at 535 nm (green) in HepG2 cell free culture (AID 720686)
[16] = qHTS assay to test for compound auto fluorescence at 460 nm (blue) in HepG2 cells (AID 720687)
Method in brief: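 HepG2 cells in MEM with 10% FBS, attached overnight at 37 C, were exposed to compound or DMSO for 1 hr at 37 C, 5% CO2. Blue fluorescence was read at 405/460 nm, with triamterene as reference fluorophore.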

[17] = target: Glucocorticoid receptor (Homo sapiens) (UniProt P04150); test: qHTS assay to identify small molecule agonists of the glucocorticoid receptor (GR) signaling pathway (AID 720691; active = well fitted activation curve with a large enough effect in the signal ratio in the repeat runs, not every such curve was filed as active; the % refers to the signal ratio)
Glucocorticoid receptor (Homo sapiens), sequence (P04150 whole entry, looked up): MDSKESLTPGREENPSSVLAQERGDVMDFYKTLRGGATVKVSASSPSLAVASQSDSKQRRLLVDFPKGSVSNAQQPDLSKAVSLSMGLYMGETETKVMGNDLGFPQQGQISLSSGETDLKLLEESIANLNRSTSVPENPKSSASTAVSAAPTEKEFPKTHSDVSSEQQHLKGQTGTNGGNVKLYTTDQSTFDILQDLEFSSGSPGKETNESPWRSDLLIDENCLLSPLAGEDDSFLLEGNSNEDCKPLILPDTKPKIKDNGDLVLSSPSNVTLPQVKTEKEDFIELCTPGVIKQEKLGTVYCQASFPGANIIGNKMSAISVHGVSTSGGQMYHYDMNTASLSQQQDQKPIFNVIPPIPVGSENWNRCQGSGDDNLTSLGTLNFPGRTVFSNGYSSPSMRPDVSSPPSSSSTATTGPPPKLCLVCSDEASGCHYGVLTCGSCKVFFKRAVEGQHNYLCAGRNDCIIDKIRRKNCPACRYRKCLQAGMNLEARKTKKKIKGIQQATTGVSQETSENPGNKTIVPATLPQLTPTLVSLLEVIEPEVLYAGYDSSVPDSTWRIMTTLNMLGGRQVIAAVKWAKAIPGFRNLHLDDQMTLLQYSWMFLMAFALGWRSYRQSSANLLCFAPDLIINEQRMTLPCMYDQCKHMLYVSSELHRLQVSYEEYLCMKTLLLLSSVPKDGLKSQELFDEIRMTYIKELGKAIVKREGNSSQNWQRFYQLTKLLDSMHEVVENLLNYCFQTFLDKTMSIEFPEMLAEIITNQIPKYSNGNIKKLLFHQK
Method in brief: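 Cells: GR-bla HeLa, endogenous GR with stably integrated GRE-beta-lactamase reporter. Treatment 18 h, 37 C, compounds delivered in DMSO. Detection via LiveBLAzer B/G FRET substrate, 2 h RT, fluorescence intensity.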

[18] = qHTS assay for small molecules that induce genotoxicity in human embryonic kidney cells expressing luciferase-tagged ATAD5 - cell viability (AID 651634; calls by dose curve; note: nearly all actives have a fitted effect of over 25% in size)
Method in brief: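 After 15.5 hr incubation with compound at 37C, 5% CO2, HEK293T ATAD5-luciferase cells received CellTiter-Fluor reagent; fluorescence intensity was quantified following 30 min at 37C.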

[19] = qHTS assay to test for compound auto fluorescence at 535 nm (green) in HEK293 cell free culture (AID 720682)
Method in brief: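 Intrinsic compound fluorescence is measured in culture medium containing 10% FBS, with excitation at 485 nm and detection at 535 nm, referenced to fluorescein.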

[20] = target: Glucocorticoid receptor (Homo sapiens) (UniProt P04150); test: qHTS assay to identify small molecule antagonists of the glucocorticoid receptor (GR) signaling pathway (AID 720692; active = well fitted inhibition curve with a large enough effect in the signal ratio in the repeat runs, not every such curve was filed as active; the % refers to the signal ratio)
Method in brief: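 Quantitative HTS in antagonist format: HeLa cells expressing endogenous GR and a stably integrated GRE-bla reporter, stimulated with 5 nM dexamethasone (final) alongside test compounds for 18 h.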

SMILES | Potency [1] | Potency [2] | Potency [3] | Potency [4] | Potency [5] | outcome [6] | outcome [7] | Potency [8] | outcome [9] | outcome [10] | Potency [11] | outcome [12] | outcome [13] | Potency [14] | outcome [15] | Potency [16] | outcome [17] | Potency [18] | outcome [19] | Potency [20]
COc1ccc2cc3[n+](cc2c1OC)CCc1cc2c(cc1-3)OCO2 | 61.6 µM (active) | inactive | inactive and 30.9 µM (active) | inactive | 1.68 µM (active) and 870 nM (active) | inactive | inactive | inactive | inactive | inactive | inactive | inactive | inactive | inactive | inactive | inactive | inactive |  |  | 
CC[N+](CC)(CC(=O)Nc1c(C)cccc1C)Cc1ccccc1 |  | inactive | inactive | inactive |  | inactive | inactive | inactive | inactive |  | inactive | inactive | inactive | inactive | inactive |  |  | inactive | inactive | 
CC1=CC(=O)CC(C)(C)C1 | inactive |  | inactive | inactive | inactive | inactive | inactive | inactive | inactive |  | inactive | inactive | inactive | inactive | inactive | inactive | inactive | inactive | inactive | inactive
OCC(CO)(CO)CO |  | inactive | inactive | inactive | inactive | inactive | inactive | inactive | inactive | inactive | inactive | inactive | inactive | inactive | inactive | inactive |  | inactive |  | 
CC(CN1c2ccccc2Sc2ccccc21)N(C)C (stereo not given) |  | inactive | inactive | inactive |  | inactive | inactive | inactive | inactive | inactive | inactive | inactive | inactive | inactive | inactive |  |  | inactive |  | 
CCCOCC(C)O (stereo not given) |  | inactive | inactive | inactive |  | inactive | inactive | inactive | inactive |  | inactive | inactive | inactive | inactive | inactive | inactive |  | inactive |  | 
CC(COCC(C)OC(=O)c1ccccc1)OC(=O)c1ccccc1 (stereo not given) |  | inactive | inactive | inactive | inactive | inactive | inactive | inactive | inactive | inactive | inactive | inactive | inactive | inactive | inactive | inactive | inactive | inactive |  | inactive
O=C(NCC1CCCCN1)c1cc(OCC(F)(F)F)ccc1OCC(F)(F)F (stereo not given) | inactive |  | inactive | inactive |  | inactive | inactive | inactive | inactive | inactive | inactive | inactive | inactive | inactive | inactive |  |  |  | inactive | 
